Results from PubChem BioAssay AID652115 (Broad Institute, 2013).
“And” between values parts separate entries of the source, which are not always exact repeats. Equal entries are not always repeated. About 3,800 (1.2%) of roughly 330,000 compounds were called active. Cut-off read from the data, not from the text of the source: active = inhibition above about 15%; inconclusive = no clear call, values can overlap the other calls; inactive = below that. What follows is part of a selection rich in actives, with near analogues and random picks from the rest.

target: NAD-dependent protein deacylase sirtuin-5, mitochondrial (Homo sapiens) (UniProt Q9NXA8); test: blockers of sirtuin-5 deacylase activity – biochemical, fluorescence imaging, single point, set 5, primary screen (AID 652115); settings: Purified SirT5, succinyl-peptide AMC, trypsin-coupled fluorescence; at 15 µM; hits give high values
Sequence (Q9NXA8 whole entry, looked up): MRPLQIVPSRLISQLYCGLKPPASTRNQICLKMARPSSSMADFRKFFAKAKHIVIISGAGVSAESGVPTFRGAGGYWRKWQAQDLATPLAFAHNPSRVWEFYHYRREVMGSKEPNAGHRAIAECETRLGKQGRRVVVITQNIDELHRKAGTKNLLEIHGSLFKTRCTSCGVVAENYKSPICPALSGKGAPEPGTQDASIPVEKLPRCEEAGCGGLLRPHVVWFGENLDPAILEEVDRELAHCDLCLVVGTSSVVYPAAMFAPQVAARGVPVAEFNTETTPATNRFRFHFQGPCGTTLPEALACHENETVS

| SMILES | inhibition |
| --- | --- |
| COc1cccc(CNc2nc(NCc3cccs3)nc3ccsc23)c1 | -1.12% (inactive) |
| C[C@H]1CN([C@@H](C)CO)C(=O)c2cc(C3=CCCCC3)cnc2O[C@@H]1CN(C)C(=O)c1ccc(F)cc1 | 1.19% (inactive) |
| COc1cccc(S(=O)(=O)N2C[C@@H]3N[C@H](C2)C3c2ccc(-c3cccc(C(=O)N(C)C)c3)cc2)c1 (stereo partly specified) | 1.44% (inactive) and 6.3% (inactive) |
| Cc1ccccc1S(=O)(=O)N[C@H]1CC[C@H](CCn2cc(-c3ccc(F)cc3)nn2)O[C@H]1CO | -0.59% (inactive) |
| C=CCOc1cccc(C2C(C(=O)c3ccc(C)o3)=C(O)C(=O)N2c2nnc(C)s2)c1 (stereo unspecified) | -0.578% (inactive) |
| COc1ccc(-c2nc(N)ncc2-c2ccc(Cl)cc2)c(O)c1 | -4.03% (inactive) |
| C[C@@H]1CN([C@H](C)CO)C(=O)c2cc(-c3cccc(F)c3)cnc2O[C@H]1CN(C)C(=O)Nc1ccccc1F | 4.47% (inactive) |
| COc1ccc(C2C3=C(CCCC3=O)N(CC(=O)O)C3=C2C(=O)CCC3)cc1 | -6.31% (inactive) |
| CC(C)NC(=O)Nc1cccc2c1O[C@H](CN(C)S(=O)(=O)c1cccs1)[C@@H](C)CN([C@H](C)CO)C2=O | 23.7% (active) |
| COCCN1C(=O)N[C@@H](c2ccccc2)C(C(=O)OC)=C1C | -1.66% (inactive) |
| Cc1noc(C)c1NC(=O)N(C)C[C@H]1OCCCC[C@@H](C)Oc2ccc(NC(=O)NC(C)C)cc2C(=O)N([C@@H](C)CO)C[C@H]1C | 1.72% (inactive) |
| C/C(=C\c1ccccc1)C1NC(=O)c2c(sc3c2CCCC3)N1 (stereo unspecified) | -1.37% (inactive) |
| O=C(c1cccs1)N(Cc1cc2ccccc2[nH]c1=O)CC1CCCO1 (stereo unspecified) | 0.632% (inactive) |
| O=C1/C(=C/c2ccc3c(c2)OCO3)CCC/C1=C\c1ccc2c(c1)OCO2 | 15.2% (active) |
| O=C(Cc1ccncc1)N[C@@H]1CC[C@H](CCn2cc(-c3ccccc3F)nn2)O[C@H]1CO | 1.05% (inactive) |
| COc1ccc2c3c([nH]c2c1)[C@H](CO)N(Cc1nccs1)CC31CCN(Cc2ccncc2)CC1 | 1.68% (inactive) |
| C[C@@H]1CN([C@@H](C)CO)C(=O)c2ccccc2-c2ccccc2CO[C@H]1CN(C)C(=O)Nc1ccccc1 | -1.46% (inactive) |
| COCC(=O)N1CC2(C1)[C@H](c1ccc(-c3cccc(F)c3)cc1)[C@@H](CO)N2C(=O)COC | -3.18% (inactive) |
| COCC#Cc1ccc2c(c1)O[C@@H](CN(C)C(=O)Nc1ccccc1F)[C@H](C)CN([C@H](C)CO)S2(=O)=O | 3.15% (inactive) |
| COc1ccccc1CN1CCNC(=O)C1CC(=O)N(C)CC1CCOCC1 (stereo unspecified) | -0.968% (inactive) |
| COCC(=O)Nc1ccc2c(c1)C(=O)N(C)C[C@@H](OC)[C@H](C)CN(C(=O)c1cccnc1)[C@H](C)CO2 | 5.23% (inactive) |
| CCc1nnc(NC(=O)CCC(=O)N2CCN(c3cc(C)ccc3C)CC2)s1 | 18.5% (active) |
| NC(=O)c1ccc(Nc2ccc3nonc3c2[N+](=O)[O-])cc1 | 2.49% (inactive) |
| Cc1cccc(-n2c(C)cc(/C=N\NC(=O)c3cccs3)c2C)c1 | -1.07% (inactive) |
| C[C@H](CO)N1C[C@H](C)[C@@H](CN(C)S(=O)(=O)c2ccc(F)cc2)OCCCC[C@H](C)Oc2ccc(NC(=O)CCCN(C)C)cc2C1=O | -2.49% (inactive) |
| O=C(Cc1ccccc1)N1C[C@H]2[C@@H](c3ccccc31)[C@H](CO)N2C(=O)c1ccc(F)cc1 | 0.689% (inactive) |

| SMILES | inhibition |
| --- | --- |
| C=CCC[C@H](Cc1ccc(F)cc1)C(=O)OC[C@@H](NC(=O)[C@@H](CC=C)CC(=O)N[C@H](CO)Cc1ccccc1)C(C)(C)C | 0.931% (inactive) |
| C[C@@H]1CN([C@H](C)CO)C(=O)c2cc(NC(=O)NC3CCCCC3)ccc2O[C@@H](C)CCCCO[C@H]1CN(C)C(=O)Nc1ccccc1 | 3.67% (inactive) |
| COc1ccc(Cl)cc1NC(=O)CN(C)Cc1ccc(OC)c(OC)c1 | -4.51% (inactive) |
| O=C(C[C@H]1CC[C@H]2[C@@H](COC[C@@H](O)CN2Cc2ccccc2)O1)N[C@@H]1CCN(Cc2ccccc2)C1 | -3.08% (inactive) |
| CC(C)(C)OC(=O)Nc1ccc([C@@H](NC(=O)OC(C)(C)C)C(=O)OC(C)(C)C)cc1 | 4.38% (inactive) |
| Clc1ccc(Nc2ccc3ccccc3n2)cc1 | -0.101% (inactive) |
| C[C@@H]1CN([C@H](C)CO)S(=O)(=O)c2ccc(-c3cncnc3)cc2O[C@H]1CN(C)C(=O)Cc1ccccc1 | 1.64% (inactive) |
| C[C@@H]1CN([C@H](C)CO)S(=O)(=O)c2ccc(-c3cccc(F)c3)cc2O[C@H]1CN(C)S(=O)(=O)c1ccc(F)cc1 | 16.1% (active) |
| Cc1scc(C(=O)NNC(=S)NCc2ccccc2)c1C | -0.205% (inactive) |
| O=C(Nc1ccncc1)c1ccc(Cl)c([N+](=O)[O-])c1 | 31.2% (active) |
| C[C@@H]1CN([C@H](C)CO)C(=O)Cc2cc(NC(=O)CCC(F)(F)F)ccc2O[C@@H]1CN(C)Cc1ccncc1 | -3.99% (inactive) |
| CNC(=O)C[C@@H]1CC[C@H]2[C@H](COc3ccc(NC(=O)c4cccc(OC)c4)cc3C(=O)N2C)O1 | 2.09% (inactive) |
| CCNC(=O)[C@H]1[C@H](CO)[C@H]2Cn3c(ccc(-c4cccc(OC)c4)c3=O)[C@H]2N1Cc1nccs1 | -15.5% (inactive) |
| CC1(C)N=C(N)NC(Nc2ccc(Cl)cc2)=N1 | 24.2% (active) |
| COCOCCn1cc(CN2CCS(=O)(=O)N(Cc3ccc(-c4ccc(OC)cc4)cc3)C(CC(C)C)C2=O)nn1 (stereo unspecified) | 18.3% (active) |
| O=C(C[C@@H]1CC[C@@H]2[C@H](COC[C@H](O)CN2Cc2cccc(C(F)(F)F)c2)O1)NCc1ccc(F)cc1 | 16.6% (active) |
| COc1ccc(NC(=O)N[C@@H]2CC[C@H](CCn3cc(-c4ccc(OC)cc4)nn3)O[C@@H]2CO)cc1 | 31.3% (active) |
| O=C(C[C@@H]1C[C@@H]2c3cc(NC(=O)C4CCC4)ccc3O[C@@H]2[C@@H](CO)O1)NCc1ccccc1 | 5.94% (inactive) |
| CCCCNC(=O)C[C@@H]1C[C@@]2(C(=O)OC)CC(C)(C)CC=C2N(Cc2ccco2)C1=O | 21.7% (active) |
| O=C(COC(=O)c1ccc(O)cc1O)c1ccc2c(c1)OCCO2 | 19.1% (active) |
| CO[C@@H]1CN(C)C(=O)c2cc(NC(=O)c3ccno3)ccc2OC[C@@H](C)N(S(C)(=O)=O)C[C@@H]1C | 0.416% (inactive) |
| Cc1noc(C)c1/C=N/Nc1ccc2ccccc2n1 | -4.8% (inactive) |
| Cc1ccc(SCCC(=O)NC(C(C)C)C(C)C)cc1 | 15.4% (active) |
| C[C@@H]1CN([C@@H](C)CO)S(=O)(=O)c2ccc(C#Cc3ccc(F)cc3)cc2O[C@@H]1CN(C)CC1CC1 | 15.1% (active) |
| CC(C)c1cn([C@H]2C[C@@H]3O[C@H](CO)CC[C@@H]3O[C@@H]2CCc2ccc(C#CC3CCCCC3)cc2)nn1 | -3.82% (inactive) |
| Cc1cccc(S(=O)(=O)N2C[C@@H]3[C@H](c4ccccc42)[C@@H](CO)N3C(=O)c2ccccc2)c1 | 2.62% (inactive) |

| SMILES | inhibition |
| --- | --- |
| C(=N\Nc1ccc2ccccc2n1)/c1ccc2c(c1)OCO2 | 15.4% (active) |
| O=C(Nc1c(C(=O)N2CCCCC2)cnn1-c1ccccc1)c1ccco1 | 0.316% (inactive) |
| CC(=O)Nc1ccc2c3c(ccc([N+](=O)[O-])c13)CC2 | -1.7% (inactive) |
| C[C@H]1CCCCO[C@@H](CN(C)C(=O)c2ccccc2)[C@@H](C)CN([C@@H](C)CO)C(=O)c2cc(NS(=O)(=O)c3ccccc3)ccc2O1 | 0.494% (inactive) |
| Cc1ccc(C(=O)OCC(=O)N2CCCCCC2)cc1S(=O)(=O)N1CCOCC1 | 1.4% (inactive) |
| COCC(=O)Nc1ccc2c(c1)OC[C@@H](C)N(Cc1ccccn1)C[C@H](C)[C@@H](OC)CN(C)C2=O | -1.91% (inactive) |
| CO[C@H]1CN(C)C(=O)c2ccc(NC(=O)Nc3c(C)noc3C)cc2OC[C@@H](C)NC[C@H]1C | -5.86% (inactive) |
| NC(=O)c1ccc(NC(=O)COC(=O)c2c3c(nc4ccccc24)/C(=C\c2ccc4c(c2)OCO4)CCC3)cc1 | -2.29% (inactive) |
| C[C@H]1CN([C@@H](C)CO)C(=O)c2c(c3ccccc3n2C)-c2ccccc2CO[C@H]1CN(C)S(=O)(=O)c1ccc(C#N)cc1 | 3.54% (inactive) |
| CCCNC(=O)N1CC(=O)N2[C@H](CO)[C@H](c3ccc(C#Cc4cccc(OC)c4)cc3)[C@H]2C1 | -0.038% (inactive) |
| CO[C@@H]1CN(C)C(=O)c2cc(NC(=O)CC(F)(F)F)ccc2OC[C@H](C)N(S(=O)(=O)c2cn(C)cn2)C[C@H]1C | 1.11% (inactive) |
| COc1ccc(OC)c(-n2c(=S)[nH]c3cc(C(=O)N4CCCCC4)ccc3c2=O)c1 | -0.433% (inactive) |
| COc1ccc(CN(C)C[C@H]2Oc3c(NS(=O)(=O)c4ccc(Cl)cc4)cccc3C(=O)N([C@H](C)CO)C[C@H]2C)cc1 | -3.94% (inactive) |
| Cn1cnc(CCNC(=O)C[C@@H]2CC[C@@H]3[C@H](COC[C@@H](O)CN3C(=O)Nc3ccccc3)O2)c1 | 15.8% (active) |
| O=C(N[C@H]1CC[C@H](CCn2cc(-c3ccccc3F)nn2)O[C@@H]1CO)c1ccc2c(c1)OCO2 | 1.25% (inactive) |
| C[C@@H]1CN([C@@H](C)CO)S(=O)(=O)c2ccc(/C=C/c3ccccc3)cc2O[C@@H]1CN(C)C(=O)Nc1cc(F)ccc1F | 21.7% (active) |
| CN1[C@@H]2c3ccc(-c4cccc(F)c4)c(=O)n3C[C@@H]2[C@@H](CO)[C@@H]1C(=O)NC1CCC1 | 1.95% (inactive) |
| COc1ccc(OC)c(CN2CCN(C(=O)CNC(=O)c3cc(C)cc(C)c3)CC2)c1 | -1.91% (inactive) |
| C/C(=N\Nc1nncc2ccccc12)c1ccc(Cl)c([N+](=O)[O-])c1 | 2.12% (inactive) |
| CC1COc2ccccc2N1S(=O)(=O)c1ccccc1 (stereo unspecified) | -1.33% (inactive) |
| Cc1ccccc1NC(=O)Cn1c(=O)n(CC2CCCO2)c(=O)c2ccccc21 (stereo unspecified) | -0.914% (inactive) |
| Cc1ccc(S(=O)(=O)N(C)C[C@@H]2Oc3ccc(NC(=O)Cc4cn(C)c5ccccc45)cc3C(=O)N([C@@H](C)CO)C[C@@H]2C)cc1 | 4.27% (inactive) |
| CO[C@H]1CN(C)C(=O)c2cc(NC(=O)Nc3ccccc3F)ccc2OC[C@H](C)N(C)C[C@H]1C | -12% (inactive) |
| Cc1ccc(S(=O)(=O)N[C@@H]2CC[C@H](CCn3cc(-c4cccc(F)c4)nn3)O[C@@H]2CO)cc1 | -2.4% (inactive) |
